{"source": "ChEMBL document CHEMBL4513216", "about": "“Probing the Open Global Health Chemical Diversity Library for Multistage-Active Starting Points for Next-Generation Antimalarials” (ACS Infect Dis, 2020)", "note": "The campaign covered roughly 69,000 compounds. About 8,600 (12%) showed an effect of 50% or more. This excerpt belongs to a sample that is enriched for strong results.", "data": [{"system": "Plasmodium berghei", "experiment": "Screen against P. berghei liver stage (PbLuc), transformed with Luciferase, at 10uM", "type": "functional, HepG2", "details": "tested at 10 uM", "units": {"INHIBITION": "%"}, "values": [{"compound": "CC[C@@H](C)[C@H](NC(=O)CCn1cc(C(C)=O)c2ccccc21)C(=O)O", "INHIBITION": -27}, {"compound": "CCCn1c(C)c(CC(=O)NC(C)CO)c2c1CC(C)(C)CC2=O", "note": "(configuration not stated)", "INHIBITION": 18.6}, {"compound": "CCS(=O)(=O)Cc1csc(-c2ccc(S(C)(=O)=O)cc2)n1", "INHIBITION": 3.4}, {"compound": "O=C(CC1CC1)N1CCC2(CC1)CN(c1ncccn1)CCO2", "INHIBITION": 50}, {"compound": "CN(C)c1ccc(NC(=O)c2ccnn2C)nc1", "INHIBITION": -62.7}, {"compound": "Cc1cc(CNC(=O)CN2CCCC(Cn3cncn3)C2)ccc1F", "note": "(configuration not stated)", "INHIBITION": 25.6}, {"compound": "O=C(Cc1cccc(Cl)c1)N[C@@H]1CCNC[C@H]1O", "INHIBITION": 0.547}, {"compound": "CN(C)C(=O)COCc1cncc2c1CCN(Cc1ccccc1)C2", "INHIBITION": -45.5}, {"compound": "N#Cc1ccc(C(=O)NS(=O)(=O)c2ccc(F)c(F)c2)cc1", "INHIBITION": 58.3}, {"compound": "COc1ccccc1C(=O)C1CCCN(c2cc(C#N)ccn2)C1", "note": "(configuration not stated)", "INHIBITION": 18.5}, {"compound": "Cc1ccc(CNC(=O)C2=NOC3(CCCNC3)C2)cc1", "note": "(configuration not stated)", "INHIBITION": -13.1}, {"compound": "CC1CN(C(=O)c2cscn2)c2ccccc2S1", "note": "(configuration not stated)", "INHIBITION": 63.7}, {"compound": "CC(C)Nc1nc(N2CCCC2)nc2c1CN(c1ncc(F)cn1)CC2", "INHIBITION": 65.8}, {"compound": "Fc1cnc(N2C[C@@H](OCC3CCOCC3)[C@H]3OCCC[C@H]32)nc1", "INHIBITION": 44.4}, {"compound": "CS(=O)(=O)N1CC2(CCCN2Cc2ccc(Cl)cc2)Cc2ccccc21", "note": "(configuration not stated)", "INHIBITION": 23.4}, {"compound": "CCn1ccc(NC(=O)CN2C(=O)CC(C)(C)c3ccccc32)n1", "INHIBITION": -34.9}, {"compound": "Cc1cccc(=O)n1CCCNc1nc(N(C)C)nc2c1CCNC2", "INHIBITION": 10.9}, {"compound": "CCNc1ncc(C(=O)NCCc2csc(CSC)n2)cn1", "INHIBITION": 51.8}, {"compound": "Cc1[nH]c2ccc(CNc3cc(C(=O)NC(C)C)ccn3)cc2c1C", "INHIBITION": 55.4}, {"compound": "CC(=O)N1CCN(Cc2ccc(OCc3nccn3C)cc2)CC1", "INHIBITION": 1.78}, {"compound": "C=c1occc1=C1NN=C2SC(C#N)C(N)=NN21", "note": "(configuration not stated)", "INHIBITION": -14.8}, {"compound": "CN1CCN(C(=O)NC2CCCC2)Cc2cccnc21", "INHIBITION": -29.3}, {"compound": "CCN(CC)CC(=O)N1CCN(c2nc(C)cc(OC)n2)CC1", "INHIBITION": 2.54}, {"compound": "CC1CC2(CCN(C(=O)c3csnn3)CC2)c2ccccc21", "note": "(configuration not stated)", "INHIBITION": 15.9}, {"compound": "Cc1cc(C(F)(F)F)nn1CC(C)C(=O)Nc1ccccn1", "note": "(configuration not stated)", "INHIBITION": -22.2}, {"compound": "Cn1c(Cn2cccn2)nnc1C1CCN(Cc2ccccc2Cl)CC1", "INHIBITION": -10.9}, {"compound": "CC(=O)N1CC=C(n2c(=O)[nH]c3ccccc32)CC1", "INHIBITION": 21.4}, {"compound": "O=C(Cc1cccc(O)c1)NCCCNC(=O)c1cccc(F)c1", "INHIBITION": 8.64}, {"compound": "NC(=O)CN1CCCC(c2ccnc(Nc3ncccn3)c2)C1", "note": "(configuration not stated)", "INHIBITION": 37.55}, {"compound": "CC(=O)OC1CN(c2nc3c(Cl)cccc3s2)C1", "INHIBITION": -56.7}, {"compound": "Cc1cc(=O)c2cc(F)ccc2n1CC(=O)O", "INHIBITION": 71.3}, {"compound": "CCO[C@H]1C[C@@H](O)C12CCN(S(=O)(=O)c1ccccc1OC)CC2", "INHIBITION": 46.4}, {"compound": "CNc1cccc(C2CCCN(Cc3ncc[nH]3)C2)n1", "note": "(configuration not stated)", "INHIBITION": 15.9}, {"compound": "CCCNc1ccc(C(=O)NCCc2cccc(OC)c2)cn1", "INHIBITION": 25.3}, {"compound": "Cc1nnc(-c2cccc(N3CCC(NC(C)CC(C)C)CC3)c2)s1", "note": "(configuration not stated)", "INHIBITION": 62.4}, {"compound": "CC1c2ncc(Cn3cncn3)n2CCN1C(=O)c1cscn1", "note": "(configuration not stated)", "INHIBITION": -6.3}, {"compound": "c1ccc(CCNCC2Cn3nncc3CO2)cc1", "note": "(configuration not stated)", "INHIBITION": 33}, {"compound": "Cc1cc(NC(=O)NCC(C)N2CCOCC2)n(C)n1", "note": "(configuration not stated)", "INHIBITION": -17}, {"compound": "O=C(Cc1ccccc1)N1CCC2(CC(=O)N(c3cccc(F)c3)C2)C1", "note": "(configuration not stated)", "INHIBITION": 5.65}, {"compound": "Cc1n[nH]c(NC(=O)c2ccc(COCC(F)(F)F)cc2)c1C", "INHIBITION": 52.5}, {"compound": "CS(=O)(=O)CCC(=O)N(CCc1cccc(F)c1)C1CC1", "INHIBITION": 40.7}, {"compound": "NC(=O)c1cnn2c1NCC(CNCCOc1ccccc1)C2", "note": "(configuration not stated)", "INHIBITION": -18.43}, {"compound": "CN(Cc1ccc(N(C)C)cc1)C(=O)CS(=O)(=O)c1ccc(Cl)cc1", "INHIBITION": 64.3}, {"compound": "Cc1nnc2n1CCN(C(=O)c1cnc(C3CC3)s1)C2", "INHIBITION": 53.9}, {"compound": "O=C(Cn1ccc(C(=O)O)n1)Nc1c(Cl)cccc1Cl", "INHIBITION": 19.09}, {"compound": "COCC(=O)N1CCCC1c1cccc(Nc2ncc(C)s2)n1", "note": "(configuration not stated)", "INHIBITION": 42.4}, {"compound": "COc1ccccc1CC(=O)N1CCCC(c2cc(C)[nH]n2)C1", "note": "(configuration not stated)", "INHIBITION": -24.2}, {"compound": "COc1cc(C)c(C2CC(=O)Nc3cc(NS(C)(=O)=O)ccc32)cc1C", "note": "(configuration not stated)", "INHIBITION": -5.22}, {"compound": "COCCO[C@H]1CCN(Cc2cccnc2)[C@H]1Cc1cccnc1", "INHIBITION": -31}, {"compound": "CC(=O)N1CCCC(Cc2cnc(C(=O)N3CCC(C)CC3)cn2)C1", "note": "(configuration not stated)", "INHIBITION": 6.32}, {"compound": "CCN(CCC(F)(F)F)C(=O)Nc1cccc(N2CCOCC2)c1", "INHIBITION": 3.47}, {"compound": "CCC(=O)N1CCCC(c2nc(N(C)C)ncc2-c2ccc(F)cc2)C1", "note": "(configuration not stated)", "INHIBITION": 73.1}, {"compound": "O=C(c1cccc(O)n1)N1CCC(O)(CN2CCC(F)(F)CC2)C1", "note": "(configuration not stated)", "INHIBITION": -21.6}, {"compound": "Cc1cccn2c(CNC(C)CO)cnc12", "note": "(configuration not stated)", "INHIBITION": 24.7}, {"compound": "CC(NC(=O)NCCCn1cncn1)c1ccccc1F", "note": "(configuration not stated)", "INHIBITION": 11.9}, {"compound": "Cc1cc(NCCC(=O)NC2CCS(=O)(=O)C2)nc(-c2ccncc2)n1", "note": "(configuration not stated)", "INHIBITION": 15.7}, {"compound": "CN(CC(=O)NCC1CCCO1)Cc1nc2c(s1)CCCC2", "note": "(configuration not stated)", "INHIBITION": 57.1}]}]}
